From PubChem BioAssay (NCI)
This is part of a sample that, as a whole, favours compounds with a hit. Of some 83,000 tested, about 20% had one in any assay.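 Single-concentration screen, 48 h exposure, 96-well plates. Endpoint: percent growth. Below 10 = active.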 A number with no mark means an inactive call. Activity calls are given as the source filed them.

Tested on: OVCAR-4 ovarian
Assay: NCI-60 one-dose screen, 48 h (100 = growth as untreated, 0 = no growth, -100 = all killed)
Conditions: 10 µM unless noted
Experimental: Growth inhibition of the OVCAR-4 human tumor cell line is measured as a screen for anti-cancer activity. Cells are grown in 96 well plates and exposed to the test compound for 48 hours. Compounds are tested at a single concentration, which is 10^-5 M for most compounds. The reported endpoint is percent growth (GI% or GIPRCNT), where numbers from 0 - 100% represent growth inhibition, and numbers from -100% - 0 represent cell death. For example, a value of 40 represents 60% growth inhibition. A value of 0 means no net growth occurred over the course of the experiment. A value of -40 indicates 40% of cells at the beginning of the experiment died by the end of the experiment. A value of -100 means all cells are dead at the end of the experiment.
NCI-60 Human Tumor Cell Lines Screen was performed using the standard one-dose NCI protocol, which is described in more detail at https://dtp.cancer.gov/discovery_development/nci-60/default.htm.
Compounds with GIPRCNT values below 10 were considered active. Activity score was based on GIPRCNT using the following formula: […]
Score is 0 for GIPRCNT values of 100 or above, 50 for GIPRCNT values of 0, and 100 for GIPRCNT values of -100.

| Compound | growth |
| --- | --- |
| OCc1ccc(N2CCc3cccc(F)c3C2)cc1Cl | 32.7% [0.1 µM] |
| Cn1cccc1-c1nc2c3c(ccc2[nH]1)C(=O)c1ccccc1C3=O | 46.5% |
| COc1cccc(-c2nc3sccn3c2-c2ccnc(NCCNS(=O)(=O)c3ccc(F)cc3)c2)c1 | 22.3% |
| Oc1ccccc1-c1nnc(CNc2ccc(Cl)cc2)o1 | 34.2% |
| Nc1n[nH]c2ccc([C@@H]3Nc4ccc5[nH]ncc5c4[C@H]4C5C=CC(C5)[C@@H]34)cc12 (stereo not given in full) | 30.2% |
| Cc1ccc(-c2onc3c(=O)[nH]nc(-c4ccccc4)c23)cc1 | 67.3% |
| CCCCN(CCCC)CCCn1c(-c2ccccc2)ccc1-c1ccccc1 | 37% |
| NC(N)=N/N=C(/c1ccccc1)c1ccc(F)cc1 | 27.9% |
| Cc1ccc2c(C(C[N+](=O)[O-])c3ccccc3F)c(-c3ccccc3)[nH]c2c1 (stereo not given) | 65.7% |
| C=CC(=O)Nc1cccc(Nc2nc(SC)nc(-c3cccc([N+](=O)[O-])c3)c2C#N)c1 | 32.9% |
| COc1ccc(-c2cc(C(=O)N=Nc3c(O)[nH]c4ccc(Br)cc34)no2)cc1 | 103% |
| COc1cccc(/C=N/NC(=O)c2ccccc2Nc2ccnc(C(F)(F)F)c2)c1O | 27.9% |
| COc1cc2c(cc1-c1c(C)noc1C)ncc1nc(C3CCC(F)(F)CC3)n([C@H](C)COC(F)F)c12 | 48.1% |
| Cn1c(=O)c2c(nc3n(-c4ccc(Cl)cc4Cl)c(Sc4nc(-c5ccccc5)c(C#N)c(=O)[nH]4)cn23)n(C)c1=O | -33.1% (active) |
| c1ccc(CCNc2ncnc3[nH]ncc23)cc1 | 81.1% |
| C#CC(F)(F)[C@]1(O)CC[C@H]2[C@@H]3CCC4=CC(=O)CCC4=C3[C@@H](c3ccc(C4CC4)cc3)C[C@@]21C | 10.9% |
| c1ccc(Cn2cc(-c3nc4ccccc4s3)c3cccnc32)cc1 | 90.9% |
| COc1ccc(NC(=O)c2ccc(/C=C/C(=O)c3ncc[nH]3)cc2)cc1 | 82.5% |
| CCCc1cc(=O)n2c(C(=O)Nc3cccc(C(=O)OCC)c3)c(C(=O)Nc3ccc(F)cc3)sc2n1 | 9.71% [30 µM] (active) |
| CSc1ccc(-c2ccccc(=O)c2O)cc1 | 32.5% |

| Compound | growth |
| --- | --- |
| O=S(=O)(Nc1ccc(OC(F)F)cc1)c1ccc(-c2cnc(C3CC3)o2)cc1 | 52.3% |
| FC(F)(F)c1nc2c(NCc3ccc(-c4ccccc4)cc3)cccc2[nH]1 | 88.9% |
| CSc1ccc(-c2n[nH]nc2-c2cc3ccccc3s2)cc1 | 75.8% |
| CCOc1nc(-c2ccccc2)cc2c(O)c(C(=O)N/N=C/c3ccc(O)cc3O)[nH]c(=O)c12 | 39.3% |
| O=C1C=C(O)C(=O)C(CC2=C(O)C(=O)C=C(O)C2=O)=C1O | 101% |
| C#Cc1cccc(NC(=O)c2ccccc2NC(=O)CCl)c1 | 82.3% [8.25 µM] |
| COc1cc(Nc2cc(C)nc(N3CCN(c4ccnc5cc(Cl)ccc45)CC3)n2)cc(OC)c1 | 34.5% |
| Cc1cc(N2CCOCC2)nc(N[C@@H]2CCC[C@H](Nc3ccnc4cc(Cl)ccc34)C2)n1 | 35.5% |
| COc1ccc(/C=C2\Oc3cc(OCCCCN4CCCC4)ccc3C2=O)cc1 | 92.3% |
| O=C(/C=C/c1ccccc1)c1ccc(O)c(CN2CCN(c3cc4c(cc3F)c(=O)c(C(=O)O)cn4C3CC3)CC2)c1 | 85% |
| CN1CCN(c2ccc3nc(-c4ccc(OCCCCN5CCN(CCCCN6C(=O)c7cccc8cccc(c78)C6=O)CC5)cc4)[nH]c3c2)CC1 | 80.5% |
| O=c1ccccc(-c2ccc(-c3ccco3)cc2)c1O | 23.7% |
| C#CCOc1ccc2ncnc(N3CCC(NC(=O)CCl)CC3)c2c1 | 36.5% [8.25 µM] |
| COc1ccc(S(=O)(=O)N2CCN(C)CC2)cc1NC(=O)c1[nH]c(C)c2c1CCCCC2=O | 57% |
| C[n+]1ccccc1/C=C/c1ccc2cccc(O)c2n1 | 112% |
| Cc1cn2c(/C=C3/C(=O)Nc4c3ccc3ccccc43)c(C(F)(F)F)nc2s1 | 51.3% |
| COc1ccc(CN2c3ccccc3Sc3ccccc32)cc1O | 45.7% |
| COC(=O)[C@@H]1CCCN1C(=O)[C@@H]1CCCN1C(=O)[C@H](Cc1ccccc1)NC(=S)Nc1cc(C(F)(F)F)cc(C(F)(F)F)c1 | 77.9% |
| COc1cc2c(cc1-c1c(C)noc1C)ncc1nc(C3CCCCC3)n([C@H](C)COC(F)F)c12 | 44.8% |
| Clc1ccc2c(NCCNc3nc(N4CCOCC4)nc4ccccc34)ccnc2c1 | 3.78% (active) |
